Screening data: PubChem, Broad Institute
C diff growth: inhibitors of Clostridium difficile growth; growth activity, negative = inhibition, % at 16 µg/mL (by protocol); Clostridium difficile clinical isolate growth, OD600, 24 h; hits give low values; AID 1259249; hit rate 0.25% among 86,000;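 active means mean growth activity at or below -80% and every replicate also at or below -80%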;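 further: 0% = DMSO wells and -100% = levofloxacin 16 µg/mL wells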
Active calls of the source: *; ! = a repeat was not active. Shown is part of a subset that was picked to be rich in hits.

SMILES | C diff growth
CCNC(=O)C[C@@H]1CC[C@@H]2[C@H](COC[C@H](O)CN2C(=O)Nc2ccc(C(F)(F)F)cc2)O1 | -97*!
C[C@@H]1CN([C@H](C)CO)C(=O)c2cccc(NC(=O)Nc3ccc(F)cc3)c2O[C@H]1CN(C)Cc1ccc(-c2ccccc2)cc1 | -2
C[C@H]1CCCCO[C@H](CN(C)S(=O)(=O)c2ccc(Cl)cc2)[C@@H](C)CN([C@@H](C)CO)C(=O)c2cc(NC(=O)CCCN(C)C)ccc2O1 | 10
C(=C\c1ccc(C2[C@@H]3CN(Cc4ccc5c(c4)OCO5)C[C@H]2N3)cc1)/c1ccccc1 (stereo partly specified) | -99*
C[C@@H]1CN([C@@H](C)CO)C(=O)c2cccc(NC(=O)Nc3ccc(C(F)(F)F)cc3)c2O[C@@H]1CN(C)Cc1ccccc1 | -98*
CS(=O)(=O)N1CC2(C1)[C@H](c1ccccc1)[C@H](CO)N2C(=O)c1ccccc1 | 3
Cc1ccc(S(=O)(=O)Nc2ccc3c(c2)C(=O)N([C@H](C)CO)C[C@H](C)[C@@H](CN(C)C)OCCCC[C@H](C)O3)cc1 | -2
C[C@H](CO)N1C[C@H](C)[C@H](CN(C)Cc2ccccc2)Oc2c(NC(=O)Nc3ccc(C(F)(F)F)cc3)cccc2C1=O | 13
C/C=C/c1ccc(C2[C@@H]3CN(C(=O)c4ccc5c(c4)OCO5)C[C@H]2N3)cc1 (stereo partly specified) | -5
C[C@@H]1CN([C@H](C)CO)C(=O)c2cccc(NC(=O)Nc3ccc(F)cc3)c2O[C@H]1CN(C)Cc1ccc(C(F)(F)F)cc1 | 7
C[C@@H]1CCCCO[C@H](CN(C)C)[C@H](C)CN([C@H](C)CO)C(=O)c2cc(NC(=O)NC3CCCCC3)ccc2O1 | -5
CN(C)c1ccc2c(c1)[C@@H]1C[C@H](CC(=O)N3CCCCC3)O[C@H](CO)[C@@H]1O2 | 1
COc1ccc2c3c([nH]c2c1)[C@@H](CO)N(C(=O)Nc1ccc(F)cc1)CC31CCN(S(=O)(=O)c2ccccc2)CC1 | 8
Cc1ccccc1-c1ccc([C@H]2[C@@H](CO)N3CCCCN(C(=O)Nc4ccccc4)C[C@@H]23)cc1 | -9
O=C(C[C@@H]1CC[C@H]2[C@@H](COC[C@@H](O)CN2C(=O)Nc2ccc(C(F)(F)F)cc2)O1)NCC1CCCCC1 | -100*!
C[C@@H]1CN([C@H](C)CO)C(=O)c2cc(-c3ccc(F)cc3)cnc2O[C@H]1CN(C)C(=O)Nc1ccc(F)cc1 | -8
COc1ccc(CN(C)C[C@H]2Oc3c(NC(=O)Nc4ccc(C(F)(F)F)cc4)cccc3C(=O)N([C@@H](C)CO)C[C@H]2C)cc1 | -101*
C[C@@H]1CN([C@@H](C)CO)C(=O)c2cccc(NC(=O)Nc3ccc(C(F)(F)F)cc3)c2O[C@H]1CN(C)Cc1ccc(C(F)(F)F)cc1 | 18
C[C@H](CO)N1C[C@H](C)[C@@H](CN(C)Cc2ccc(Oc3ccccc3)cc2)OCc2ccccc2-c2c(n(C)c3ccccc23)C1=O | 46
C[C@H](CO)N1C[C@H](C)[C@@H](CN(C)Cc2ccc(C(F)(F)F)cc2)Oc2c(NC(=O)Nc3ccc(C(F)(F)F)cc3)cccc2C1=O | 34
CCCC#Cc1ccc([C@@H]2[C@@H](CO)N3C(=O)CN(C(=O)NCCC)C[C@H]23)cc1 | -11
COc1ccc(-c2ccc(C3[C@@H]4CN(C(=O)Nc5ccccc5F)C[C@H]3N4)cc2)cc1 (stereo partly specified) | 44
COc1ccc2c3c(n(C)c2c1)[C@H](CO)N(C(=O)Nc1ccc(F)cc1)CC31CN(C(=O)Nc2c(C)noc2C)C1 | -10
O=C(NC1CCCC1)N1CC2(C1)[C@@H](c1ccccc1)[C@@H](CO)N2CC1CCOCC1 | -6
O=C(NC[C@@H]1CC[C@@H]2[C@@H](CN2S(=O)(=O)c2ccccc2[N+](=O)[O-])O1)C1CCOCC1 | -5
SMILES | C diff growth
C[C@@H]1CN([C@H](C)CO)S(=O)(=O)c2ccc(C#CCN(C)C)cc2O[C@H]1CN(C)C(=O)C1CC1 | -3
COc1ccc2c3c(n(C)c2c1)[C@@H](CO)N(Cc1ccccc1)CC31CCN(S(=O)(=O)c2ccc(C)cc2)CC1 | 7
CC(C)C#Cc1ccc([C@H]2[C@@H](CO)N3CCCCN(C(=O)Nc4ccccc4)C[C@@H]23)cc1 | -11
C[C@H](CO)N1C[C@H](C)[C@H](CN(C)CC2CCCCC2)OCCCC[C@H](C)Oc2ccc(NC(=O)Nc3ccc(C(F)(F)F)cc3)cc2C1=O | -82*
COc1ccc(C#Cc2ccc([C@@H]3[C@H]4CN(C(=O)Nc5cccc(F)c5)CCCCN4[C@H]3CO)cc2)cc1 | 53
C[C@H](CO)N1C[C@H](C)[C@@H](CN(C)Cc2ccc(C(F)(F)F)cc2)Oc2c(NC(=O)Nc3ccc(F)cc3)cccc2C1=O | 3
CCN1[C@H](C(=O)Nc2ccccc2)[C@@H](CO)[C@@H]2Cn3c(ccc(-c4ccc(F)cc4)c3=O)[C@@H]21 | -1
O=C(Nc1ccc(F)cc1)N1C[C@@H]2N[C@H](C1)C2c1ccc(/C=C/c2ccccc2)cc1 (stereo partly specified) | -100*
O=C(C[C@H]1CC[C@@H]2[C@H](COC[C@@H](O)CN2Cc2cccc(C(F)(F)F)c2)O1)NCc1ccc(Cl)cc1 | 28
CC(C)CC#Cc1ccc([C@@H]2[C@H]3CN(C(=O)Nc4ccccc4)CCCCN3[C@H]2CO)cc1 | 57
O=C(C[C@@H]1CC[C@H]2[C@@H](COC[C@H](O)CN2C(=O)Nc2ccc(Cl)cc2)O1)N1CCCCC1 | 3
C[C@@H]1CN([C@@H](C)CO)C(=O)Cc2cc(NS(=O)(=O)c3cn(C)cn3)ccc2O[C@H]1CN(C)C(=O)Nc1ccc(C(F)(F)F)cc1 | 4
COc1ccc(CNC(=O)C[C@@H]2C[C@@H]3c4cc(NC(=O)CC5CC5)ccc4O[C@@H]3[C@@H](CO)O2)cc1 | 5
COc1ccc2c3c(n(C)c2c1)[C@H](CO)N(S(C)(=O)=O)CC31CN(C(=O)C2CCC2)C1 | -1
O=C(C[C@H]1CC[C@@H]2[C@H](COC[C@H](O)CN2C(=O)Nc2cc(Cl)cc(Cl)c2)O1)N1CCOCC1 | -92*!
Cc1ccccc1-c1ccc([C@@H]2[C@@H](CO)N3CCCCN(C(=O)Nc4ccc(F)cc4)C[C@@H]23)cc1 | 54
Cc1noc(C)c1NC(=O)N(C)C[C@H]1Oc2c(NC(=O)Nc3ccccc3)cccc2C(=O)N([C@@H](C)CO)C[C@H]1C | -3
O=C(Nc1cc(F)ccc1F)N1CCCCN2[C@H](CO)[C@H](c3ccc(C4=CCCCC4)cc3)[C@@H]2C1 | -9
O=C(Nc1cc(F)ccc1F)N1CC(=O)N2[C@H](CO)[C@H](c3ccc(C#CC4CCCC4)cc3)[C@H]2C1 | 58
O=C(C[C@@H]1CC[C@@H]2[C@H](COC[C@H](O)CN2C(=O)Nc2ccc(C(F)(F)F)cc2)O1)NCC1CC1 | -54
CN1c2ccc(C3=CCCCC3)cc2[C@H]2[C@H](CCN2C(=O)C2CC2)[C@@H]1CO | 26
O=C(C[C@H]1CC[C@H]2[C@@H](COC[C@@H](O)CN2C(=O)Nc2cc(Cl)cc(Cl)c2)O1)N1CCOCC1 | -15
O=C(C[C@H]1CC[C@@H]2[C@H](COC[C@H](O)CN2C(=O)Nc2ccc(C(F)(F)F)cc2)O1)NCC1CC1 | -23
C[C@@H]1CN([C@@H](C)CO)C(=O)c2cccc(NC(=O)Nc3ccc(F)cc3)c2O[C@@H]1CN(C)Cc1ccc(-c2ccccc2)cc1 | -93*
